Results on 61 compounds are retold here after PubChem BioAssay AID463173 (ICCB-Longwood Screening Facility, Harvard Medical School, 2010).

Each structure is given as a SMILES string. Screen size: about 52,000 compounds; about 4,300 (8.3%) were called active. This is one part of a sample in which actives are shown more often than they occur. A number with no mark means an inactive call. Cut-off read from the data, not from the text of the source: active = survival mostly below about 52% (no sharp cut-off); inactive = mostly above about 56%.

In this experiment the test system is DeltatarO mutant. Nature of the experiment: growth inhibition of S. aureus wild type versus tarO mutant, primary screen, teichoic acid synthesis inhibitors, RN4220, OD600 (AID 463173). Conditions: OD600, 18 h, active compounds read low, screened at 18.75 µg/mL (by protocol).
`COc1cccc(NC(=O)c2cnc(SCC(=O)N3CCOCC3)n(C)c2=O)c1`: the survival is 120%. Regarding `Cc1oc2c(cc(NS(=O)(=O)c3ccc(C(C)C)cc3)c3ccccc32)c1C(=O)O`, the survival was 42% (active). Take `CN(C)c1oc(-c2ccc(COc3ccccc3)o2)nc1C#N`: the survival is 39% (active).

Regarding `COC(=O)C1CCN(C(c2ccccc2)c2sc3nc(-c4ccco4)nn3c2O)CC1` (stereo unspecified), the survival was 57%. The value for `Cc1ccc(NC(=O)CC2Nc3cccc4cccc(c34)NC2=O)cc1` (stereo unspecified) was 61%. Consider `Cc1[nH]c2ccc(-c3nnc(SCC(=O)N4CCc5ccccc54)o3)cc2c1C`, for which the survival was 84%. Regarding `Cc1csc2nc(COC(=O)c3cccc(NC(=O)c4cccc(Cl)c4)c3)cc(=O)n12`, the survival was 17% (active). On to `CC(C)(C)C1CCc2nc(NC(=O)c3ccc([N+](=O)[O-])cc3)sc2C1` (stereo unspecified), for which the survival was 95%. The figure for `CC1(C)OC(=O)C(=C2CCCCCN2)C(=O)O1` is 99%. The figure for `Cc1nc(C)c(CCNS(=O)(=O)c2ccc(F)cc2)s1` is 119%.

Consider `COc1cccc(CN(Cc2ccco2)c2cnc(S(C)(=O)=O)nc2C(=O)Nc2cccc(Cl)c2C)c1`, for which the survival was 47% (active). The value for `COc1ccccc1NC(=O)C1=C(C)Nc2ncnn2C1c1ccccn1` (stereo unspecified) was 52%; that for `CCc1ccc(OCC2c3cc(OC)c(OC)cc3CCN2C(=O)COc2ccccc2)cc1` (stereo unspecified) was 91%; that for `CCc1ccc(C(=O)CC2(O)C(=O)N(CCc3ccccc3)c3ccc(Br)cc32)cc1` (stereo unspecified) was 52%.

Take `COc1ccc(-n2c(-c3ccc(Cl)cc3)cc3c2CC(C)(C)CC3=O)c(OC)c1`: the survival is 4% (active). With `CCOC(=O)c1c(C)sc(-c2c(-c3ccc(OC)c(F)c3)[nH]c3c2c(=O)[nH]c(=O)n3C)c1O`, the survival is 117%. For the compound `CC(C)(C)C1CCc2c(sc(NC(=O)c3cc4ccccc4c(=O)o3)c2C(N)=O)C1` (stereo unspecified), the survival is 44% (active). The figure for `Cc1ccc(NC(=O)c2oc3ccc(S(=O)(=O)N(C)C4CCCCC4)cc3c2C)c(C)c1` is 73%.

`Cc1nc2cc(C(=O)O)ccc2n1-c1ccc(C(C)C)cc1`: the survival is 68%. With `Cc1oc2c(C)c3oc(=O)c(CCC(=O)N4CCCCC4)c(C)c3cc2c1C`, the survival is 89%. In the case of `Cc1cccc(NC(=O)CN(C)S(=O)(=O)c2cnc[nH]2)c1C`, the survival is 97%. Consider `COc1cccc(Nc2nc3cc(Cl)c(Cl)cc3nc2-n2nc(C)cc2C)c1`, for which the survival is 98%.

Regarding `Cc1nn2c(C)c(C(=O)NCC(C)c3ccccc3)cnc2c1-c1ccccc1` (stereo unspecified), the survival is 101%. Take `CCOC(=O)c1nc(Nc2ccc(C(C)=O)cc2)c2ccccc2n1`: the survival is 49%.

Turning to `CCOCCc1nn2c(=O)cc(COC(=O)C3CCCCC3)nc2s1`, the survival is 88%. As for `CCOC(=O)c1cc2c(=O)n3ccccc3nc2n(Cc2ccco2)c1=NC(=O)c1cccc(F)c1`, the survival is 17% (active). Take `CCN(CC)c1ccc(-n2nc3cc(C)c(NC(=O)c4ccccc4F)cc3n2)cc1`: the survival is 56% (active). For `Cc1ccc(C)c(NC(=O)Cn2cnc3nc4c(cc3c2=O)CCCC4)c1`, the survival was 89%. As to `CCC(C)NC(=O)Cn1c(=O)n(CCCC(=O)NCc2ccc(C)cc2)c(=O)c2ccccc21` (stereo unspecified), the survival is 94%. As to `Cc1ccc(NC(=O)c2cc(S(=O)(=O)NCCc3ccc(Cl)cc3)ccc2F)cc1`, the survival was 80%.

On to `Cc1ccc(S(=O)(=O)Nc2cc(Cl)c3oc4c(c3c2)CCCC4)cc1`, for which the survival was 117%. As for `COc1ccccc1NC(=O)c1c(NC(=O)COc2ccccc2)sc2c1CCCCC2`, the survival was 85%.

Consider `Cc1ccc(SCC(=O)Nc2cccc(-c3nc4cc(Cl)ccc4o3)c2C)cc1`, for which the survival was 60%.

With `CC(=O)OCc1cnc(C)c2oc(=O)c(C(=O)Nc3ccc(C)cc3Cl)cc12`, the survival is 128%.

For `O=C(NCc1cccs1)c1ccc2c(c1)sc1nc(-c3ccccc3)cn12`, the survival was 82%. Consider `O=C(Nc1ccc(Cl)cc1)N1CCN(c2ccc3nnc(-c4ccccc4)n3n2)CC1`, for which the survival is 72%.

For `COc1cccc(-c2cn3c(n2)sc2cc(C(=O)NCCc4ccccc4)ccc23)c1`, the survival was 38% (active). As for `Cc1ccc(-c2nc3cc(C(C)C)ccc3o2)cc1NC(=O)c1cc([N+](=O)[O-])ccc1N1CCOCC1`, the survival is 62%. For the compound `COc1ccc(Cn2ccn(Cc3cccc(Cl)c3)c(=O)c2=O)cc1`, the survival is 112%. In the case of `Cc1ccc(Cn2c(CNC(=O)CCc3ccccc3)nc3cccnc32)cc1`, the survival is 97%. The figure for `CC1=C(C(=O)Nc2ccc(Cl)cc2)C(c2cccs2)n2nc(SCc3cccc(Cl)c3)nc2N1` (stereo unspecified) is 89%. Turning to `CCS(=O)(=O)N1CC(=O)N(c2ccc(C)c(C)c2)C(C)(C(=O)NC2CCCCC2)C1` (stereo unspecified), the survival is 87%. The value for `CCOC(=O)N1c2ccccc2Sc2ccccc21` was 98%; that for `COc1ccc(NC(=O)CSc2nnc(-c3nonc3NC(C)=O)n2C)cc1Cl` was 55%; that for `O=C(CCSCc1ccccc1Cl)NCc1ccc(F)cc1Cl` was 8% (active). For `O=C(c1ccc2c(c1)N(Cc1ccc(Cl)cc1)C(=O)c1ccccc1S2(=O)=O)N1CCc2ccccc21`, the survival was 120%.

For `Cc1ccc(CNC(=O)CSc2nc3ccccc3nc2Cc2ccc(C)cc2)cc1`, the survival is 71%. With `COc1ccc(CCNC(=O)c2ccc(-n3c(C)cc4c3CCCC4)cc2)cc1OC`, the survival was 74%. As for `Cc1ccc(C)c(Cn2c(=O)n(Cc3ccccc3)c(=O)c3c2c2cc(C)ccc2n3C)c1`, the survival is 78%. On to `O=C(NCc1ccco1)c1ccccc1`, for which the survival is 67%. Consider `Cc1cccc(N(C)S(=O)(=O)c2cc3[nH]c(=O)c(=O)[nH]c3cc2C)c1`, for which the survival is 88%. The figure for `Cc1ccc2cccc(NC(=O)c3ccc(-c4cccc(Cl)c4Cl)o3)c2n1` is 55%; for `COc1ccc(CCNC(=O)c2cc(=O)[nH]c3ccc(S(=O)(=O)N4CCCCC4C)cc23)cc1OC` (stereo unspecified) it is 117%; for `O=C(CSc1ccccn1)Nc1cccc(F)c1` it is 85%. Turning to `Cc1ccc(CCNC(=O)c2ccc3c(c2)N(Cc2ccccc2F)C(=O)c2ccccc2S3=O)cc1` (stereo unspecified), the survival is 69%. As to `Cc1cc(C)cc(N2CC(c3nc(-c4cccc(Cl)c4)no3)CC2=O)c1` (stereo unspecified), the survival is 37% (active).

As to `COc1ccc(NC(=O)Cc2ccc(NC(=O)N3CCCCc4ccccc43)cc2)c(OC)c1`, the survival is 47% (active). The value for `CNc1nc2ccccc2o1` was 89%; that for `COc1ccc(CNC(=O)c2cccn2-c2nnc(N3CCCCC3)s2)c(OC)c1` was 0% (active). The value for `COc1ccc(NC(=O)CCn2nc(-c3ccc(Cl)cc3)c3ccccc3c2=O)cc1` was 76%; that for `CCOc1ccccc1CNC(=O)CCn1cccn1` was 67%.
